The record followed here is PubChem BioAssay (NCATS).

Records with an inconclusive call do not appear. Where a call stands in place of a potency, no number is given. Calls of active or inactive are those of the source. Calls follow the shape of the dose curve; as a rule, active = well fitted inhibition curve with a large enough effect in the repeat runs; inconclusive = weak or mixed curves; inactive = no such curve, though single readings can be large or run the other way.
Potency is read from the fitted curve at half-maximal effect.

Sequence of Cytochrome P450 2C9 (Homo sapiens) (P11712 whole entry, looked up): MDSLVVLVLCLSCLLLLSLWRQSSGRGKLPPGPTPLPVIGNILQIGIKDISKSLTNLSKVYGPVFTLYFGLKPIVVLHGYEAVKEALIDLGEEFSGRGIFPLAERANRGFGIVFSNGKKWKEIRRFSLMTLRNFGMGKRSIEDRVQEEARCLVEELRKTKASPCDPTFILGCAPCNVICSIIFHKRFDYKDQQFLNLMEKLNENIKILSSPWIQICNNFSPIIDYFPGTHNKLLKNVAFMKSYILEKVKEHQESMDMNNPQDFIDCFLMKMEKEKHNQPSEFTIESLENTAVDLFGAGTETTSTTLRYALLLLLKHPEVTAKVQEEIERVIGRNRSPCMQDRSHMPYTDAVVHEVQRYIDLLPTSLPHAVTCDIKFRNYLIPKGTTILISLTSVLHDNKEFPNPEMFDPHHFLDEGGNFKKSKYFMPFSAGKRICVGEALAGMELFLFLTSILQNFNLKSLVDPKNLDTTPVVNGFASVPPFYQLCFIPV

The assay addresses Cytochrome P450 2C9 (Homo sapiens) (UniProt P11712). The assay can be described thus: Cytochrome P450 family 2 subfamily C member 9 (CYP2C9) small molecule antagonists: luciferase biochemical (cell-free) qHTS assay (AID 1645842). Also: nearly all actives have a fitted effect of over 55% in size. The note with it: P450-Glo CYP2C9 enzyme assay, luciferin luminescence; series mostly up to 57.4 µM. On the procedure:
National Center for Advancing Translational Sciences [NCATS] Assay Overview: Cytochrome P450 (CYP) enzymes are membrane-bound hemeproteins that play a key role in metabolism of drugs and xenobiotics. Assaying the effect of chemicals on CYP isozymes is useful to minimize the adverse drug reactions and toxicities in drug development process. Chemical compounds were tested for their effect on CYP enzyme activities by using P450-Glo (TM) screening systems (Promega Corporation, Madison, WI). These systems provide a luminescent method containing proluciferin substrates and are converted to luciferin products by CYP isozymes. The luciferin products formed are detected with a luciferin detection reagent, and the amount of light produced is proportional to CYP activity. P450-Glo (TM) CYP2C9 screening system (Catalog. No. V9790) was used to detect the compounds that interfere in CYP2C9 activity.
Assay Protocol Summary: Two ul of enzyme-substrate mix supplemented with 0.4% Bovine Serum Albumin was dispensed into medium binding white/solid 1536-well plates (Greiner Bio-One North America Inc., Monroe, NC) using a Flying Reagent Dispenser (FRD, Aurora Discovery, San Diego, CA). […] The assay plates were incubated at room temperature for 10 min. Then 2 ul of NADPH regeneration solution was added to each well of the assay plates using an FRD and incubated at 37C for 1 h. The reaction was stopped by adding 4 ul of detection reagent using an FRD and after 20 min incubation at room temperature, the luminescence signal was measured using a ViewLux plate reader (Perkin Elmer, Shelton, CT). Data were expressed as relative luminescence units.
As for `Fc1ccc(C(c2ccc(F)cc2)N2CCNCC2)cc1`, the Potency result was “inactive”.
For the compound `CCOC(=O)N1CCC(n2c(=O)[nH]c3cc(Cl)ccc32)CC1`, the Potency was 11 µM (active).
Same read-out and setting: the result for `CN(C)CCOC(c1ccccc1)c1ccc(Br)cc1` (stereo not given) reads “inactive”; that for `COc1cc(C(=O)NC2CCCNC2)cc(OC)c1OC` (stereo not given), “inactive”; that for `C/C(=N/NC(=O)c1ccncc1)C(=O)O`, “inactive”.
In the case of `O=C(O)C1CCC1`, the Potency entry is “inactive”.
As to `CCOC(=O)O[C@]1(C(=O)OCCl)CC[C@H]2[C@@H]3CCC4=CC(=O)C=C[C@]4(C)[C@H]3[C@@H](O)C[C@@]21C`, the Potency result is “inactive”.
Still for that read-out and setting: the result for `CC(C)C[C@H](NC(=O)CNC(=O)[C@H](Cc1ccc(O)cc1)NC(=O)[C@H](CO)NC(=O)[C@H](Cc1c[nH]c2ccccc12)NC(=O)[C@H](Cc1cnc[nH]1)NC(=O)[C@@H]1CCC(=O)N1)C(=O)N[C@@H](CCCN=C(N)N)C(=O)N1CCC[C@H]1C(=O)NCC(N)=O` (stereo in doubt) reads “inactive”; that for `Cc1ccc2c(Cl)cc(Cl)c(O)c2n1`, “inactive”.
Take `[O-][n+]1cccc(/C(Cl)=N/OC[C@@H](O)CN2CCCCC2)c1`: the Potency entry is “inactive”.
In the case of `C=CC[N+]1([C@H]2C[C@H]3[C@@H]4CC[C@H]5C[C@H](OC(C)=O)[C@@H](N6CCCCC6)C[C@]5(C)[C@H]4CC[C@]3(C)[C@H]2OC(=O)CC)CCCCC1`, the Potency result is “inactive”.
As to `CCC(=O)O[C@]1(C(=O)COC)[C@@H](C)C[C@H]2[C@@H]3CCC4=CC(=O)C=C[C@]4(C)C3(F)[C@@H](O)C[C@@]21C` (stereo not given in full), the Potency was 24.5 µM (active).
For the compound `CC(C)=CCC/C(C)=C/CC/C(C)=C/C(=O)OCC(=O)[C@@]1(O)CC[C@H]2[C@@H]3CCC4=CC(=O)C=C[C@]4(C)[C@H]3[C@@H](O)C[C@@]21C`, the Potency is 1.74 µM (active).
Still for that read-out and setting: then `COc1ccc(/C(C)=C/C(=O)O)c(OC)c1`, with “inactive”; and `NC(=O)NS(=O)(=O)c1ccc(Cl)cc1`, with “inactive”; and `COc1cc(S(N)(=O)=O)cc(C(=O)O)c1OC`, with “inactive”.
Take `CCS(=O)(=O)c1ccc(OC)c(C(=O)OC)c1`: the Potency result is “inactive”.
The same measure, in the same setting: the result for `O=C(O)[C@@H](O)[C@H](O)[C@H](O)[C@@H](O)C(=O)O` reads “inactive”; that for `CO[C@]1(NC(=O)CSC(F)F)C(=O)N2C(C(=O)O)=C(CSc3nnnn3CCO)CO[C@H]21`, “inactive”.
On the same count and under the same terms, then `CCCC(CCC)(C(=O)OCC)C(=O)OCC`, with “inactive”.
As for `Cc1ccc2ccc(Cl)cc2n1`, the Potency entry was “inactive”.
As to `C[C@@H](C1=C(CCN(C)C)Cc2ccccc21)c1ccccn1`, the Potency result was “inactive”.
`CCOC(=O)c1ccc(OCCN2C[C@H](O)[C@@H](O)[C@H](O)[C@H]2CO)cc1`: the Potency entry was “inactive”.
With `O=C(CCCCC(=O)Nc1c(I)cc(I)c(C(=O)O)c1I)Nc1c(I)cc(I)c(C(=O)O)c1I`, the Potency entry was “inactive”.
Same read-out and setting: the result for `Oc1ccccc1-c1nnco1` reads “inactive”; that for `C/C(=C1\CCOC(=O)S1)N(C=O)Cc1cnc(C)nc1N`, “inactive”.
The same measure, in the same setting: then `NC(=O)COCCN1CCN(C(c2ccccc2)c2ccc(Cl)cc2)CC1` (stereo not given), with “inactive”; and `CN1CCCN(C(c2ccccc2)c2ccc(Cl)cc2)CC1` (stereo not given), with “inactive”; and `O=C1Cc2cc(Cl)ccc2N1`, with 11 µM (active).
On to `CN1Cc2cc(C(=O)N3CCC(C4CCNCC4)CC3)ccc2N[C@@H](CC(=O)O)C1=O`, for which the Potency entry is “inactive”.
The same measure, in the same setting: the result for `O=C(C1CCCCC1)N1CC(=O)N2CCCc3ccccc3C2C1` (stereo not given) reads 6.17 µM (active).
For `NCC[C@H](O)C(=O)N[C@@H]1C[C@H](N)[C@@H](O[C@H]2O[C@H](CN)[C@@H](O)[C@H](O)[C@@H]2O)[C@H](O)[C@@H]1O[C@H]1O[C@H](CO)[C@@H](O)[C@H](N)[C@@H]1O`, the activity change, negative = inhibition is 1.19% [at 0.91 µM] (inactive).
On to `O=[N+]([O-])c1ccc(O)c2ncccc12`, for which the Potency result was “inactive”.
Turning to `COC(=O)c1ccc(NC(C)=O)cc1OC`, the Potency entry was “inactive”.
On the same count and under the same terms, the result for `CC(COc1ccccc1)NN` (stereo not given) reads 23.9 µM (active); that for `Cc1cc2nc3ccc(=[N+](C)C)cc-3sc2cc1N`, 1.08 µM (active).
The same measure, in the same setting: the result for `CCCCCC[C@@H](CCC)C(=O)O` reads “inactive”.
On the same count and under the same terms, the result for `CC(=O)Nc1ccn(C2COC(COC(=O)c3ccccc3)O2)c(=O)n1` (stereo not given) reads “inactive”.
Turning to `CC[N+]1(CC)CCC(=C(c2ccccc2)c2ccccc2)C1C` (stereo not given), the Potency result is “inactive”.
As for `CC[N+](CC)(CC)CCOC(=O)C(C1CCCC1)C1CCCC1`, the Potency entry was “inactive”.
